Experimental data from PubChem BioAssay AID953 (National Center for Advancing Translational Sciences (NCATS), 2007).
The other results are listed elsewhere or left out. Results filed as inconclusive are left out. Activity calls are given as the source filed them. Calls follow the shape of the dose curve; as a rule, active = well fitted curve in the direction sought with a large enough effect; inconclusive = small, poorly fitted or top-dose-only effect, or effect the other way, or another doubt; inactive = no such curve, though single readings can be large or run the other way.

Test: Confirmation Concentration-Response Assay for Agonists of the Thyroid Stimulating Hormone Receptor: Activators of Intracellular cAMP Concentrations in Parental HEK 293
Settings: parental HEK293 CNG biosensor, cAMP membrane potential fluorescence; series mostly up to 32.9 µM
Excerpt: NIH Chemical Genomics Center [NCGC] NIH Molecular Libraries Screening Centers Network [MLSCN] MLSCN Grant: 1 X01 MH080680-01 PI Name: Dr. Marvin Gershengorn NCGC Assay Overview: This cell based assay utilized a cyclic nucleotide gated ion channel (CNG) as a biosensor for cAMP induction. HEK 293 cells stably expressing the modified CNG were purchased from BD biosciences (http://www.atto.com/products/actone/features_benefits.shtml) . Stimulation of cAMP production causes the CNG to open and subsequent membrane depolarization to occur. A fluorescent membrane potential dye (BD biosciences) was utilized to detect cAMP stimulation in cells. The cells were maintained in DMEM medium (Invitrogen) containing 10 % FBS (Hyclone), 100 units/ml Penicillin, 100 ug/ml Streptomycin (Invitrogen), and 250 ug/ml Geneticin (Invitrogen) and 1 ug/ml Puromycin (Invitrogen) at 37C in 5% CO2. This assay was used as a counterscreen to "Confirmation Concentration-Response Assay for Agonists of the Thyroid Stimulating Hormone Receptor", to control for compounds signaling through endogenous receptors and other targets of HEK 293 cells.
NCGC Assay Protocol Summary: High Throughput Screening. Freshly passaged cells were dispensed into 1536-well assay plates at 4 ul/well in DMEM containing phenol red (Invitrogen), 10% FCS (Hyclone), and 100 units/ml Penicillin, 100 ug/ml Streptomycin (Invitrogen) and incubated at 37 C with 5% CO2 for 20 to 36 hrs before the robotic screening. The screen was initiated by addition of 4 ul/well membrane potential dye containing 100 uM RO 20-1724 (Sigma Aldrich), followed by 60 min incubation at room temperature to allow for dye equilibration across the cell membrane. 23 nl/well compound or control was then added to the assay plates, which were incubated for additional 30 min before reading a Envision fluorescence plate reader (Perkin Elmer) in bottom-read mode for fluorescence intensity (emission at 590 nm). Keywords: cAMP, CNG Ion Channel, quantitative high throughput screening, qHTS, HTS, probe identification, CNG, cAMP, cyclic nucleotide gated ion channel PubChem

Structure (SMILES) | outcome
C=CCn1c(COc2ccccc2F)nnc1SCC(=O)N1CC(=O)Nc2ccccc21 | inactive
CCOC(=O)c1cnc(-n2nc(C)cc2C)nc1-n1nc(C)cc1C | inactive
O=C(COC(=O)C12CC3CC(CC(C3)C1)C2)NCc1ccco1 | inactive
O=C(CN1C(=O)NC2(CCCCC2)C1=O)NCCC1=CCCCC1 | inactive
Cc1ccc(Nc2nc(CSc3nnnn3-c3ccccc3)cc(=O)[nH]2)cc1 | inactive
CCOC(=O)CSc1nnc(NC(=O)c2cccc(S(=O)(=O)N3CCCCC3)c2)s1 | inactive
